Among all 39,000 compounds or so, about 3,300 (8.5%) were called active. The full list was thinned out, with actives kept by preference.
Test system: HepG2
Assay: cytotoxicity call (relative viability < 0.9)
Conditions: 10 µM

SMILES | cytotoxicity call
CC(C)Cn1c(N)cc(=O)n(C)c1=O | inactive
C[C@H](CO)N1C[C@H](C)[C@@H](CN(C)S(=O)(=O)c2ccc(F)cc2)Oc2ccc(NS(=O)(=O)c3cccs3)cc2CC1=O | inactive
C[C@@H]1CN([C@@H](C)CO)C(=O)Cc2cc(NC(=O)CCCCCC(=O)Nc3ccccc3N)ccc2O[C@@H]1CN(C)C(=O)Nc1cccc2ccccc12 | inactive
CN(C)Cc1cn(CC[C@@H]2CC[C@H](N)[C@@H](CO)O2)nn1 | inactive
Cc1noc(C)c1S(=O)(=O)Nc1cccc2c1O[C@@H](CN(C)Cc1ccc(Oc3ccccc3)cc1)[C@@H](C)CN([C@@H](C)CO)C2=O | inactive
Nc1ncccc1-c1nc2ccc(-c3ccccc3)nc2n1-c1ccc(C2(N)CCC2)cc1 | active
C[C@H](CO)N1C[C@H](C)[C@H](CN(C)Cc2ccc(C(=O)Nc3ccccc3N)cc2)Oc2c(NC(=O)Nc3ccc(F)cc3)cccc2C1=O | inactive
C[C@@H]1CN([C@H](C)CO)C(=O)c2cc(NC(=O)CCCCCC(=O)Nc3ccccc3N)ccc2O[C@@H]1CN(C)Cc1ccccc1 | inactive
COc1ccc(S(=O)(=O)Nc2ccc3c(c2)CC(=O)N([C@H](C)CO)C[C@@H](C)[C@H](CN(C)Cc2ccc(Cl)c(Cl)c2)O3)cc1 | active
Cn1c(=O)c2c(ncn2CC(O)CO)n(C)c1=O (configuration not stated) | inactive
C[C@H]1CN([C@@H](C)CO)C(=O)c2cccc(NC(=O)C3CCCCC3)c2O[C@@H]1CN(C)Cc1ccc(C(F)(F)F)cc1 | inactive
O=C(C[C@@H]1C[C@@H]2c3cc(NC(=O)Nc4ccccc4)ccc3O[C@@H]2[C@H](CO)O1)NCCN1CCCCC1 | inactive
Cc1cc(C(=O)Nc2cccc3c2O[C@@H](CN(C)Cc2ccncc2)[C@@H](C)CN([C@H](C)CO)C3=O)n(C)n1 | inactive
CC(C)(O/N=C(\C(=O)N[C@@H]1C(=O)N2C(C(=O)O)=C(C[N+]3(CCNC(=O)c4ccc(O)c(O)c4Cl)CCCC3)CS[C@H]12)c1csc(N)n1)C(=O)O | inactive
C[C@H]1CCCCO[C@H](CN(C)C(=O)Nc2ccc(C(F)(F)F)cc2)[C@@H](C)CN([C@@H](C)CO)C(=O)c2cc(NC(=O)CCC(F)(F)F)ccc2O1 | active
OC1(c2ccc(Cl)c(C(F)(F)F)c2)CCN(CCCC(c2ccc(F)cc2)c2ccc(F)cc2)CC1 [listing 1 of 2 here] | active
COc1cccc(S(=O)(=O)Nc2ccc3c(c2)[C@H]2C[C@H](CC(=O)N4CCCCC4)O[C@H](CO)[C@H]2O3)c1 | inactive
C[C@@H]1CCCCO[C@@H](CN(C)C(=O)Nc2ccccc2)[C@@H](C)CN([C@H](C)CO)C(=O)c2cc(NC(=O)Nc3ccc(C(F)(F)F)cc3)ccc2O1 | active
Cc1noc(C)c1NC(=O)Nc1ccc2c(c1)C(=O)N([C@@H](C)CO)C[C@@H](C)[C@@H](CN(C)Cc1ccc3c(c1)OCO3)OCCCC[C@H](C)O2 | inactive
C[C@@H]1CN([C@H](C)CO)S(=O)(=O)c2ccc(C#Cc3ccccc3)cc2O[C@@H]1CN(C)S(=O)(=O)c1cn(C)cn1 | inactive
C[C@H](CO)N1C[C@H](C)[C@H](CN(C)Cc2ccc(Cl)c(Cl)c2)Oc2ccc(NC(=O)NC3CCCCC3)cc2C1=O | inactive
C[C@@H]1CCCCO[C@@H](CN(C)Cc2ccc(Cl)c(Cl)c2)[C@H](C)CN([C@@H](C)CO)C(=O)c2cc(NS(=O)(=O)c3ccc(Cl)cc3)ccc2O1 | active
Cc1noc(C)c1S(=O)(=O)Nc1ccc2c(c1)C(=O)N([C@@H](C)CO)C[C@H](C)[C@H](CN(C)S(C)(=O)=O)O2 | inactive
O=C(C[C@@H]1CC[C@@H]2[C@H](COC[C@H](O)CN2C(=O)Nc2cccc(Cl)c2)O1)NCCCN1CCOCC1 | inactive
OC1(c2ccc(Cl)c(C(F)(F)F)c2)CCN(CCCC(c2ccc(F)cc2)c2ccc(F)cc2)CC1 [listing 2 of 2 here] | active
C[C@@H]1CN([C@@H](C)CO)C(=O)c2cc(NC(=O)Cn3cnnn3)ccc2O[C@H]1CN(C)Cc1ccc(C(F)(F)F)cc1 | inactive

SMILES | cytotoxicity call
Oc1ccccc1CNc1ccc(C2CCCCC2)cc1 | inactive
COc1ccc(NC(=O)N(C)C[C@@H]2OCCCC[C@@H](C)Oc3ccc(NC(=O)Cc4ccccc4)cc3C(=O)N([C@H](C)CO)C[C@@H]2C)cc1 | inactive
C[C@H]1CN([C@@H](C)CO)S(=O)(=O)c2ccc(C#CC3CC3)cc2O[C@@H]1CN(C)Cc1ccccc1F | inactive
NNC(=O)[C@@H](N)Cc1ccccc1 | inactive
C[C@@H]1CCCCO[C@H](CN(C)S(C)(=O)=O)[C@@H](C)CN([C@H](C)CO)C(=O)c2cc(NS(=O)(=O)c3cn(C)cn3)ccc2O1 | inactive
CNC(=O)C[C@H]1CC[C@@H]2[C@H](COC[C@@H](O)CN2C(=O)c2ccc3c(c2)OCO3)O1 | active
C[C@@H]1CCCCO[C@@H](CN(C)CC2CCCCC2)[C@@H](C)CN([C@@H](C)CO)C(=O)c2cc(NS(=O)(=O)c3ccc(F)cc3)ccc2O1 | inactive
CCCCOc1cc(C(=O)OCCN(CC)CC)ccc1N.Cl | inactive
O=C(C[C@@H]1C=C[C@@H](NC(=O)C2CCC2)[C@H](CO)O1)NCCCN1CCOCC1 | inactive
CNC[C@H]1OCCCC[C@@H](C)Oc2ccc(NS(=O)(=O)c3cn(C)cn3)cc2C(=O)N([C@@H](C)CO)C[C@H]1C | inactive
Cn1c(=O)[nH]c2ccccc21 | inactive
C[C@@H]1CCCCO[C@@H](CN(C)Cc2ccc(Cl)c(Cl)c2)[C@@H](C)CN([C@@H](C)CO)C(=O)c2cc(NS(C)(=O)=O)ccc2O1 | inactive
COC(=O)c1ccc(Cn2cc(C(=O)NO)nn2)o1 | inactive
C=C(C)C1CCC2(C(=O)O)CCC3(C)C(CCC4C5(C)CCC(O)C(C)(C)C5CCC43C)C12 (configuration not stated) | inactive
C[C@@H]1CN([C@@H](C)CO)C(=O)c2cccc(NC(=O)Nc3ccccc3)c2O[C@@H]1CN(C)Cc1ccc(-c2ccccc2)cc1 | active
CO[C@@H]1CN(C)C(=O)c2cc(NC(=O)C3CCOCC3)ccc2OC[C@@H](C)N(C(=O)C2CCOCC2)C[C@H]1C | inactive
COCC(=O)Nc1ccc2c(c1)OC[C@@H](C)N(C(=O)CN1CCOCC1)C[C@@H](C)[C@H](OC)CN(C)C2=O | inactive
O=C(C[C@H]1C=C[C@H](NS(=O)(=O)c2ccccc2)[C@@H](CO)O1)NCc1ccncn1 | inactive
C[C@@H]1CCCCO[C@@H](CN(C)Cc2ccc(C(F)(F)F)cc2)[C@@H](C)CN([C@@H](C)CO)C(=O)c2cc(NS(=O)(=O)c3cccs3)ccc2O1 | active
C[C@@H]1CN([C@@H](C)CO)C(=O)c2cccc(NC(=O)c3ccc(-c4nccs4)cc3)c2O[C@H]1CN(C)C(=O)Nc1ccccc1 | inactive
COc1ccccc1CN1C(=O)c2ccccc2[C@](Cc2ccccc2I)(C(=O)NCC(C)C)[C@@H]1c1ccc(CO)cc1 | inactive
C[C@@H]1CN([C@@H](C)CO)C(=O)c2cccc(NC(=O)Nc3cccc4ccccc34)c2O[C@@H]1CN(C)Cc1ccc(C(=O)Nc2ccccc2N)cc1 | inactive
O=C(C[C@@H]1C[C@H]2c3cc(NC(=O)Nc4ccc(C(F)(F)F)cc4)ccc3O[C@H]2[C@@H](CO)O1)NCCc1ccccc1 | inactive
O=C(C[C@@H]1C=C[C@@H](NC(=O)CN2CCOCC2)[C@H](CO)O1)NCCc1ccccc1 | inactive
C[C@@H]1CN([C@H](C)CO)S(=O)(=O)c2ccc(-c3ccccc3F)cc2O[C@@H]1CN(C)Cc1cncnc1 | inactive
COc1ccc([C@H]([C@H](Cc2ccccc2)OC(C)=O)N(C[C@@H](/C=C/c2ccccc2)CC(=O)N(C)C)[C@@H](Cc2ccccc2)C(OC)OC)cc1 | active

SMILES | cytotoxicity call
COCCOC(=O)N1C(=O)[C@@]2(c3cc(C#CCCO)ccc31)[C@H](c1ccc(O)cc1)N1[C@H](c3ccccc3)[C@H](c3ccccc3)OC(=O)[C@H]1[C@@H]2C(=O)N1CCc2cc(OC)c(OC)cc2C1 | inactive
Cc1ccc(S(=O)(=O)Nc2ccc3c(c2)C(=O)N([C@H](C)CO)C[C@H](C)[C@H](CN(C)Cc2ccc(C(F)(F)F)cc2)OCCCC[C@@H](C)O3)cc1 | active
CC(=O)OC[C@H]1O[C@@H](n2ccc(=O)[nH]c2=O)[C@H](OC(C)=O)[C@@H]1OC(C)=O | inactive
COc1ccc(S(=O)(=O)N(C)C[C@H]2OCc3cn(nn3)CCCC(=O)N([C@H](C)CO)C[C@H]2C)cc1 | inactive
C[C@@H]1CCCCO[C@H](CN(C)Cc2ccc3c(c2)OCO3)[C@H](C)CN([C@@H](C)CO)C(=O)c2cc(NC(=O)Nc3ccc4c(c3)OCO4)ccc2O1 | active
CC(C)NC(=O)N(C)C[C@H]1OCCCC[C@H](C)Oc2ccc(NC(=O)Nc3cccc4ccccc34)cc2C(=O)N([C@H](C)CO)C[C@@H]1C | inactive
Cc1cc(=O)n2ncnc2[nH]1 | inactive
C[C@H](CO)N1C[C@H](C)[C@H](CN(C)Cc2ccc(-c3ccccc3)cc2)Oc2c(NC(=O)Nc3ccc4c(c3)OCO4)cccc2C1=O | inactive
COc1ccc(NC(=O)N(C)C[C@H]2Oc3ccc(NC(=O)CCCCCC(=O)Nc4ccccc4N)cc3CC(=O)N([C@H](C)CO)C[C@H]2C)cc1 | inactive
Cc1ccc(S(=O)(=O)N(C)C[C@@H]2OCCCC[C@@H](C)Oc3ccc(NC(=O)Nc4c(C)noc4C)cc3C(=O)N([C@@H](C)CO)C[C@@H]2C)cc1 | inactive
O=C(N[C@@H](c1ccc(-c2ccccc2)cc1)c1cnccn1)C1CCN(CCOc2ccc(F)cc2)CC1 | active
C=CC[C@@H](CC(=O)N[C@@H](CO)Cc1ccccc1)C(=O)NC[C@H](OC(=O)[C@@H](CC=C)Cc1ccc(F)cc1)c1ccccc1 | inactive
CC(C)CC#Cc1ccc2c(c1)O[C@H](CN(C)C(=O)NC1CCCC1)[C@H](C)CN([C@H](C)CO)S2(=O)=O | inactive
Nc1ncn([C@H]2C[C@H](O)[C@@H](CO)O2)c(=O)n1 | inactive
COc1ccc(CN(C)C[C@H]2Oc3ccc(NC(=O)Nc4ccc(C(F)(F)F)cc4)cc3CC(=O)N([C@@H](C)CO)C[C@@H]2C)cc1 | active
CS(=O)(=O)Nc1ccc2c(c1)[C@@H]1C[C@H](CC(=O)NCC3CC3)O[C@@H](CO)[C@@H]1O2 | inactive
Cc1cccc(C)c1OCC(C)N.Cl (configuration not stated) | active
Cc1cccc2ccccc12 | inactive
COc1cccc(c1)CN1CC[C@]2(CC1)CN([C@H](CO)c1c2c2ccc(cc2n1C)OC)C(=O)Nc1ccc(cc1)F | inactive
C[C@@H]1CCCCO[C@@H](CN(C)C(=O)NC2CCCCC2)[C@H](C)CN([C@@H](C)CO)C(=O)c2cc(NC(=O)c3ccncc3)ccc2O1 | inactive
Cc1ccccc1S(=O)(=O)N1C[C@H](O)COC[C@@H]2O[C@@H](CC(=O)N3CCOCC3)CC[C@H]21 | inactive
CCCC#Cc1cnc2c(c1)C(=O)N([C@@H](C)CO)C[C@H](C)[C@@H](CN(C)S(=O)(=O)c1cccc(OC)c1)O2 | inactive
C[C@H](CCC(=O)NCCS(=O)(=O)O)[C@H]1CC[C@H]2[C@@H]3[C@H](O)C[C@@H]4C[C@H](O)CC[C@]4(C)[C@H]3C[C@H](O)[C@]12C | inactive
C[C@H](CO)N1C[C@H](C)[C@H](CN(C)CC2CC2)Oc2ccc(NS(=O)(=O)c3ccccc3)cc2CC1=O | inactive
C[C@@H]1CN([C@@H](C)CO)C(=O)c2cc(C3=CCCC3)cnc2O[C@H]1CN(C)C(=O)Nc1ccc(C(F)(F)F)cc1 | inactive

From the antibiotic and cytotoxicity screens of Wong et al. (2023)
